Source: PubChem BioAssay (NCI)
The panel holds about 83,000 compounds, 20% with a hit somewhere; the sample as a whole holds those more often.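 Activity criterion: percent growth below 10, measured after cells in 96-well plates were exposed to a single compound concentration for 48 hours.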 Unmarked numbers belong to inactive results. Active and inactive are the calls of the source.

What was measured:
Assay in all cases: NCI-60 one-dose screen, 48 h (100 = growth as untreated, 0 = no growth, -100 = all killed)
Conditions in all cases: 10 µM
[1] = system: T-47D breast
[2] = system: BT-549 breast
[3] = system: MDA-MB-435 melanoma
[4] = system: SW-620 colon
[5] = system: MCF7 breast
[6] = system: HCT-116 colon
[7] = system: HCC-2998 colon
[8] = system: KM12 colon

| SMILES | growth [1] | growth [2] | growth [3] | growth [4] | growth [5] | growth [6] | growth [7] | growth [8] |
| --- | --- | --- | --- | --- | --- | --- | --- | --- |
| CNC(=O)c1cc(Oc2ccc(NC(=O)Nc3ccc(Cl)c(C(C)(C)C)c3)c(F)c2)ccn1 | 20.5% | 47.2% | 29.9% | 69.2% | 16% | 19.7% | 44.2% | 20.9% |
| COc1ccc(C(=O)/C=C/c2cc(-c3ccc4c(c3)OCO4)n[nH]2)cc1OC | 43.8% | 41.4% | 73.5% | 36.4% | 27.2% | 18.4% | 91.3% | 54.1% |
| N#Cc1cnc2ccc(NCc3cnc[nH]3)cc2c1Nc1ccc(F)c(Cl)c1 | 57.2% | 74.2% | 92.4% | 71.7% | 91.9% | 56.1% | 91.4% | 84.2% |
| Cc1nn2c(/C=C3/C(=O)Nc4ccc(Cl)cc43)c(-c3ccccc3)nc2s1 | -1.58% (active) | 48.8% | 44.4% | 44.2% | 38.5% | 7.12% (active) | 102% | 59.1% |
| CCCCn1c(=O)[nH]c(N)c(C(c2ccc(Cl)cc2)c2c(N)[nH]c(=O)n(CCCC)c2=O)c1=O | 21% | 49.8% | 31.1% | 64.2% | 21.1% | 27.3% | 54.7% | 35.3% |
| COc1cc(-c2nc(-c3nnc(-c4cccnc4)o3)c3ccccn23)cc(OC)c1OC | 100% | 97.7% | 99.2% | 92.8% | 107% | 96.8% | 99.9% | 100% |
| CCN(CC)CCCOC(=O)Nc1ccccc1Cl | 106% | 111% | 105% | 102% | 112% | 113% | 110% | 111% |
| COc1cc(C2C(C#N)=C(c3c[nH]c4ccccc34)Nc3nc(N)[nH]c(=O)c32)cc(OC)c1OC (stereo not given) | 36.2% | 51.6% | 38.1% | 86.9% | 42.2% | 74% | 93.1% | 94.1% |
| Cc1cc(O)c(C2=NN(c3ccc(S(N)(=O)=O)cc3)C(c3ccc(N(C)C)cc3)C2)c(C)c1Cl (stereo not given) | 37% | 95.7% | 69.3% | 72.2% | 37.2% | 41.1% | 94.1% | 62.4% |
| FC(F)(F)c1ccc(-c2ncc(-c3ccc(C(F)(F)F)cc3)c(NCc3cc(C(F)(F)F)cc(C(F)(F)F)c3)n2)cc1 | 28.1% | 79.4% | 68.3% | 59.7% | 54.9% | 24.4% | 77.2% | 44.7% |
| CC1(C)Cc2c(cn(Cc3ccccc3)c2-c2ccccc2)-c2oncc21 | 75.7% | 108% | 92.8% | 95.7% | 105% | 88.2% | 104% | 105% |
| Nc1nc2c(nnn2C2CC(O)C(CO)O2)c(=O)[nH]1 (stereo not given) | 49.8% | 61.5% | 41.1% | 33.1% | 37.4% | 49.5% | 51.3% | 44.7% |
| Cc1ccc(-n2nnc3c(sc4ccccc43)c2=O)cc1 | 64.2% | 81.4% | 59% | 58.6% | 81.2% | 3.11% (active) | 70.8% | 25.3% |
| COc1cc(C2CC(=O)Nc3c2c(C)nn3-c2nc3ccccc3[nH]2)cc(OC)c1O (stereo not given) | 83.5% | 46.2% | 23% | 45.7% | 56.9% | 68.4% | 88.9% | 45.7% |
| CC(CNC(Cc1ccccc1)c1ccccc1)NC(Cc1ccccc1)c1ccccc1 (stereo not given) | 14.6% | 60.9% | 63.4% | 26.4% | 8.12% (active) | 13.2% | 20.1% | 22.2% |
